Our source for the sensor-assay potency score (higher = more potent) values is the OligoGym collection.
Note: reference of the scale not given here.

The first assay concerns the target TMEM90B. Nature of the assay: pooled miR-30 sensor sort-seq; sequence = guide strand. The note with it: shRNA.
As for TATTTCTCAGCATTCATCTGGT, the sensor-assay potency score (higher = more potent) was 0.677.

In turn, TAGAGGATGATGTTGGGCCGGT returned a sensor-assay potency score (higher = more potent) of -0.523.

In the case of TCGATGAAGGTGGTCTCGCAGC, the sensor-assay potency score (higher = more potent) is -1.08.

TTAATTAAACCATTCCTCTTGC came in with a sensor-assay potency score (higher = more potent) of 0.249.

Sequence TTCATCTGGTAACTTAAGCAGC showed a sensor-assay potency score (higher = more potent) of -0.817.

Take TTGAGTAGTCGCTCTCCAGCTC: the sensor-assay potency score (higher = more potent) was -0.0875.

Turning to TTATTTCTCAGCATTCATCTGG, the sensor-assay potency score (higher = more potent) stood at 0.827.

For TCACTCTCTGTGTCGCTTGAGT, the sensor-assay potency score (higher = more potent) was -1.01.

Consider TGTGTCGCTTGAGTAGTCGCTC, for which the sensor-assay potency score (higher = more potent) turned out to be 0.302.

Sequence TTGTATATTGCTAATGCGGTGG registered a sensor-assay potency score (higher = more potent) of -0.114.

In turn, ATCATTTGTACTGTACAGCATC showed a sensor-assay potency score (higher = more potent) of -1.17.

TTTCTCAGCATTCATCTGGTAA: the sensor-assay potency score (higher = more potent) was -0.53.

A further assay deals with TMOD3. The description is as above. The note with it: shRNA.
For TTTCATTATCTCTTAACGCATC, the sensor-assay potency score (higher = more potent) was -0.758.

The sequence TTTTCTTCTGTAAAAGTCTGTA had a sensor-assay potency score (higher = more potent) of -0.198.

On to TTTTTGTTATAGCATTAGCTGC, for which the sensor-assay potency score (higher = more potent) is -1.37.

TAACGCATCAATCAGTGCCAGA came in with a sensor-assay potency score (higher = more potent) of -1.33.

For TTACAATTTGATAACAACTAAA, the sensor-assay potency score (higher = more potent) was -1.42.

For the sequence TTTTTCTTCTGTAAAAGTCTGT, the sensor-assay potency score (higher = more potent) stood at 0.6.

Sequence TATAGCATTAGCTGCTCTGGTT gave a sensor-assay potency score (higher = more potent) of -0.335.

On to TTCAACAAGATGAGCATCGTTT, for which the sensor-assay potency score (higher = more potent) was -0.31.

TAGGGCACATAGTCTTCCCTGT gave a sensor-assay potency score (higher = more potent) of -0.185.

In turn, TTACAGAACTTTGTATTCGTTA had a sensor-assay potency score (higher = more potent) of 0.0652.

TTATATTACAGAACTTTGTATT showed a sensor-assay potency score (higher = more potent) of -0.879.

Turning to TAGTTCTCTTCAAACTCTCTTC, the sensor-assay potency score (higher = more potent) was -0.63.

A further assay has as its target TNFAIP2. Described as above. The settings on record: shRNA.
Regarding TTTCTCTTCCAGTTCTGTCTTC, the sensor-assay potency score (higher = more potent) is -0.182.

In the case of TATCAAACACGCTAACTCCTAC, the sensor-assay potency score (higher = more potent) is -0.68.

TAATTCGTCAGCTGCTTGCCTC had a sensor-assay potency score (higher = more potent) of -0.825.

Consider TCGGACATGTAAACAAACCAAG, for which the sensor-assay potency score (higher = more potent) was -1.46.

In turn, TCAATCTTGATGGCACTGGGGT displayed a sensor-assay potency score (higher = more potent) of -0.553.

Consider TTCTGTCTTCCATTCCACCATT, for which the sensor-assay potency score (higher = more potent) is -1.13.

In the case of TATCTGTGAGCCCAAGTCCAGC, the sensor-assay potency score (higher = more potent) was -1.63.

Sequence TAGCTCCAGAGCTCGGTCCATC displayed a sensor-assay potency score (higher = more potent) of -1.52.

TCAACATACATACAAAAGCAGT had a sensor-assay potency score (higher = more potent) of -1.49.

Consider TTCTGCTCCATGGACATCCGGA, for which the sensor-assay potency score (higher = more potent) is -0.115.

Sequence TATCGTTTACAAAGAGTCCTTG showed a sensor-assay potency score (higher = more potent) of -0.0149.

TTGGCAATAACATTGGCCCTGT: the sensor-assay potency score (higher = more potent) is -0.0405.
